Calls of active or inactive are those of the source.
Assays:
[1] = optical density shifts of acrAB sulA E. coli – strain DRC41, OD650, 48 h, E. coli filamentation inducer project, primary screen (AID 1152); details: higher = more signal, called active from +8 up or from −8 down;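 note: E. coli MC1000 strain DRC41 lacking acrAB efflux pump and sulA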
[2] = probe aLefty1 binding on compound microarray – biochemical, small-molecule microarray, 635/667 nm fluorescence, primary screen (AID 1153); details: higher = more signal;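 note: score merges spot fluorescence with signal-to-noise ratio from the scanned slide images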
[3] = plasmodial surface anion channel blockers, osmotic lysis – cell-based, P. falciparum Indochina, OD700, 1 h, primary screen (AID 1154); details: P. falciparum Indochina infected RBC osmotic lysis, higher = more signal, called active from +8 up or from −8 down
[4] = plasmodial surface anion channel blockers, osmotic lysis – cell-based, P. falciparum Indochina, OD700, 2 h, primary screen (AID 1155);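 note: lysis reports solute entry through the parasite surface anion channel PSAC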; details: P. falciparum Indochina infected erythrocytes, higher = more signal, called active from +8 up or from −8 down
[5] = changes in parasitized red cell lysis, either direction – P. falciparum Indochina, OD700, 3 h, PSAC antagonist project, primary screen (AID 1156); details: P. falciparum-infected erythrocytes, osmotic lysis, higher = more signal, called active from +8 up or from −8 down
[6] = plasmodial surface anion channel blockers, osmotic lysis – cell-based, P. falciparum Indochina, OD700, 18 h, primary screen (AID 1157); details: P. falciparum Indochina infected erythrocytes, osmotic lysis OD700, 18 h; higher = more signal, called active from +8 up or from −8 down
[7] = S6 kinase pathway phospho-S6 level changes – cell-based, A549, cytoblot, luminescence, serum-stimulated, primary screen (AID 1158); details: 5 h, higher = more signal;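 note: serum-stimulated A549 lung adenocarcinoma cells; signal is phosphorylated S6 detected by cytoblot immunostaining with HRP secondary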
[8] = molecular target: NADPH oxidase 2 (Homo sapiens) (UniProt P04839); assay: compounds shifting NOX2 Amplex Red fluorescence – cell-based, HEK293-NOX2, PMA-stimulated, NOX inhibitor project, primary screen (AID 1159); details: 45 min, higher = more signal, called active from +8 up or from −8 down; note: test concentration not given here
[9] = molecular target: NADPH oxidase 4 (Homo sapiens) (UniProt Q9NPH5); assay: compounds shifting NOX4 Amplex Red fluorescence – cell-based, HEK293-NOX4, tetracycline-induced, NOX inhibitor project, primary screen (AID 1160); details: HEK293-NOX4, Amplex Red H2O2 fluorescence, 45 min; higher = more signal, called active from +8 up or from −8 down
[10] = molecular target: NADPH oxidase 5 (Homo sapiens) (UniProt Q96PH1); assay: compounds shifting NOX5 Amplex Red fluorescence – cell-based, HEK293-NOX5, NOX inhibitor project, primary screen (AID 1161); details: HEK293-NOX5, ionomycin, 45 min, higher = more signal
Sequence of NADPH oxidase 5 (Homo sapiens) (Q96PH1 whole entry, looked up): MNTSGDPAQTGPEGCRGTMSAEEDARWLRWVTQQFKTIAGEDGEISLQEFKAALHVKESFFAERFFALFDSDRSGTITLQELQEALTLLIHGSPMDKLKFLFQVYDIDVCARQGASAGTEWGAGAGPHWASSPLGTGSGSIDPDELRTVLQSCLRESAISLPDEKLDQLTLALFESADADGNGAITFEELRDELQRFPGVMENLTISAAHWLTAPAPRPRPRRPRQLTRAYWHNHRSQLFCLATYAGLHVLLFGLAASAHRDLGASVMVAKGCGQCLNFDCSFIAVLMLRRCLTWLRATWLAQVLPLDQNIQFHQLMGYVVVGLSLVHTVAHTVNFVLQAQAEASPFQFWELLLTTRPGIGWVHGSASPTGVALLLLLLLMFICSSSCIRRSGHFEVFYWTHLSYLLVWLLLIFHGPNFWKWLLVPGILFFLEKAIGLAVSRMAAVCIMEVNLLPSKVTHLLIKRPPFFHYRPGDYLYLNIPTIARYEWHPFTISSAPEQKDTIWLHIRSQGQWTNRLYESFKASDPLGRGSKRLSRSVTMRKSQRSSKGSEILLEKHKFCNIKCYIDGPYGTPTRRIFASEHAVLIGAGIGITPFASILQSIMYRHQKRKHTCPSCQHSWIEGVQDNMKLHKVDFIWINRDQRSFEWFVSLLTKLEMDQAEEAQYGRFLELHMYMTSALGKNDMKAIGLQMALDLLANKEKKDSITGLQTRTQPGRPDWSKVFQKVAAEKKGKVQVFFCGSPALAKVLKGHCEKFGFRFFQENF

Sequence of NADPH oxidase 2 (Homo sapiens) (P04839 whole entry, looked up): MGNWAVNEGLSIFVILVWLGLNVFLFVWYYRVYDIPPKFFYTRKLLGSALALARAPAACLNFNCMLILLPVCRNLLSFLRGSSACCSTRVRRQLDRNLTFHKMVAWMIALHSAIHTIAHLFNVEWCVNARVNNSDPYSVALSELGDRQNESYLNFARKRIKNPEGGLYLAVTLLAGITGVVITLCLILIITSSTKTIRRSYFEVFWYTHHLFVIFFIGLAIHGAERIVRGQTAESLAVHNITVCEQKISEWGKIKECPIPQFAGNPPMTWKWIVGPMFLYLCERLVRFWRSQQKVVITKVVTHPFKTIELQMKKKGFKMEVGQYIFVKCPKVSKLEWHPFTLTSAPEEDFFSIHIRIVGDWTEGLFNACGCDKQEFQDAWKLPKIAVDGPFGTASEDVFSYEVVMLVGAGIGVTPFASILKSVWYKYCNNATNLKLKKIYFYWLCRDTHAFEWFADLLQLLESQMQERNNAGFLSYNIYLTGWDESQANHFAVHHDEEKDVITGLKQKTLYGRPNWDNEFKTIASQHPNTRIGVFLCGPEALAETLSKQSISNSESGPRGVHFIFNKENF
Sequence of NADPH oxidase 4 (Homo sapiens) (Q9NPH5 whole entry, looked up): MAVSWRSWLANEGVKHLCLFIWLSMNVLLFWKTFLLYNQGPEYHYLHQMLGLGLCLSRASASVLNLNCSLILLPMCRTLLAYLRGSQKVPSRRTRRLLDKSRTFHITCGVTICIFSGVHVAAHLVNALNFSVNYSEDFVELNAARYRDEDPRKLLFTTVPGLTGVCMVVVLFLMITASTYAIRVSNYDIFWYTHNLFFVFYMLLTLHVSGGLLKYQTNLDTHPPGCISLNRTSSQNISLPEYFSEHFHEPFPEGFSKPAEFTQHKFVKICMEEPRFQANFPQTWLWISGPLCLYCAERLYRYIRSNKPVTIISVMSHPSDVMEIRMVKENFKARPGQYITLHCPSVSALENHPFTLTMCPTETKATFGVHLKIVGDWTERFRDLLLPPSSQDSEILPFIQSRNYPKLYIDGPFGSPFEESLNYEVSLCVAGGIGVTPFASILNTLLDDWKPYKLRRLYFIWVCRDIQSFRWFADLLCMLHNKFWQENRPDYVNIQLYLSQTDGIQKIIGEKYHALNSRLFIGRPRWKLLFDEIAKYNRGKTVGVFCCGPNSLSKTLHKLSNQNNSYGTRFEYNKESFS

Row | SMILES | z-score [1] | composite z-score [2] | z-score [3] | z-score [4] | z-score [5] | z-score [6] | z-score [7] | z-score [8] | z-score [9] | z-score [10]
1 | CC(C)(C)N1C(=O)[C@H]2[C@H]3[C@H](O)[C@H](O)CC(=NO[C@@H]4O[C@H](CO)[C@@H](O)[C@H](O)[C@H]4O)[C@H]3CC[C@H]2C1=O | -1.73 (inactive) | -0.193 | 5.45 (inactive) | 1.46 (inactive) | 1.01 (inactive) | 1.24 (inactive) | -0.527 | 0.192 (inactive) | -0.912 (inactive) | -3.69
2 | CCC=CCCC(OC(=O)c1ccc(Br)cc1)C1=CCCCC1=O (stereo not given) | -0.686 (inactive) | -0.3 | 3.4 (inactive) | 0.626 (inactive) | -0.0019 (inactive) | -0.366 (inactive) | 0.86 | -0.126 (inactive) | -0.534 (inactive) | -3.12
3 | C=CC[C@@H]1C=C[C@H](ON=C[C@@H](C)[C@H](OCc2ccccc2)C(C)C)[C@@H](CO)O1 | -0.144 (inactive) | -0.193 | 1.64 (inactive) | 0.0178 (inactive) | -0.667 (inactive) | 0.197 (inactive) | -0.544 | -0.55 (inactive) | -0.301 (inactive) | -1.48
4 | CC(CCC(=O)OC[C@H]1O[C@H](C#Cc2ccccc2)C=C[C@@H]1Oc1ccc(C)cc1)=NO[C@H](C)c1cn([C@H](CO)Cc2ccccc2)nn1 | -0.757 (inactive) | -0.243 | 14.6 (active) | 2.79 (inactive) | 1.47 (inactive) | 1 (inactive) | -1.01 | -1.26 (inactive) | 0.432 (inactive) | 0.32
5 | COC(=O)[C@@H]1CC[C@H](C)[C@@H](c2ccc(C)cc2)N1C(=O)c1ccc(C=NOCC[C@@H]2C=C[C@H](OC(C)=O)[C@@H](COC(C)=O)O2)cc1 | 0.118 (inactive) | -0.111 | 3.09 (inactive) | 0.897 (inactive) | 0.533 (inactive) | 0.858 (inactive) | -0.994 | -1.19 (inactive) | 0.605 (inactive) | -0.134
6 | CCCCC#C[C@@H]1C=C[C@H](Oc2ccc(C(=O)OC)cc2)[C@@H](COC(=O)OCC)O1 | 0.0015 (inactive) | -0.0559 | 5.53 (inactive) | 1.38 (inactive) | 0.77 (inactive) | 0.0033 (inactive) | 0.164 | 1.82 (inactive) | 0.725 (inactive) | 1.03
7 | CO[C@H]1COC(=O)[C@@H](C)COC(=O)[C@H](COCc2ccccc2)NC(=O)CC=C[C@H]1C | -1.17 (inactive) | -0.0654 | -0.262 (inactive) | 0.149 (inactive) | -0.0011 (inactive) | 0.156 (inactive) | 0.503 | -1.95 (inactive) | 0.126 (inactive) | 0.284
8 | CO[C@@H]1COC(=O)[C@@H](C)NC(=O)CC=C[C@@H](C)[C@H](NS(=O)(=O)c2ccc(C)cc2)COC(=O)[C@H](C)NC(=O)CC=C[C@H]1C | 0.69 (inactive) | -0.145 | 0.079 (inactive) | -0.121 (inactive) | -0.361 (inactive) | -0.0378 (inactive) | -0.363 | 0.931 (inactive) | 0.649 (inactive) | -0.165
9 | O=C1[C@H]2[C@H]3[C@H](O)[C@H](O)CC(=NOCc4ccccc4)[C@H]3CC[C@H]2C(=O)N1Cc1ccc2c(c1)OCO2 | -1.06 (inactive) | -0.147 | 19.4 (active) | 2.12 (inactive) | 0.686 (inactive) | 0.599 (inactive) | -0.702 | 0.414 (inactive) | -0.0657 (inactive) | -2.61
10 | COc1ccc(O[C@H]2C=C[C@@H](c3ccccc3)O[C@@H]2CON=C(C)C)cc1 | -2.05 (inactive) | 0.407 | 0.288 (inactive) | -0.0779 (inactive) | -0.541 (inactive) | 0.196 (inactive) | -0.807 | -0.254 (inactive) | -0.311 (inactive) | -0.684
11 | CO[C@@H]1COC(=O)[C@H](CCSC)NC(=O)CC=C[C@@H](C)COC(=O)[C@H](C)NC(=O)CC=C[C@H]1C | 0.675 (inactive) | -0.231 | -0.0455 (inactive) | 0.327 (inactive) | 0.033 (inactive) | 0.353 (inactive) | 0.399 | -0.906 (inactive) | -0.0183 (inactive) | 0.0788
12 | CCOC(=O)[C@H](CC(C)C)NC(=O)CCC1CC(OC(=O)NCc2ccc3c(c2)OCO3)CC2(CCCC(COC(=O)NCc3cccc(C(F)(F)F)c3)O2)O1 (stereo not given in full) | -0.457 (inactive) | 0.125 | 1.73 (inactive) | 0.182 (inactive) | 0.286 (inactive) | 0.297 (inactive) | 0.427 | 1.46 (inactive) | 0.179 (inactive) | 1.2
13 | C[C@H](ON=C1[C@H]2CCn3c(=O)n(-c4ccccc4)c(=O)n3[C@H]2[C@H](O)[C@@H]2O[C@H]12)c1cn([C@H](CO)Cc2ccccc2)nn1 | 0.699 (inactive) | 0.0502 | 0.463 (inactive) | -0.426 (inactive) | -0.089 (inactive) | -0.0498 (inactive) | -0.52 | -0.094 (inactive) | 0.535 (inactive) | 0.346
14 | Cc1cc2c(nc1C)CCCCN2CC(C)ON=C1[C@H]2CCn3c(=O)n(-c4ccccc4)c(=O)n3[C@H]2[C@H](O)[C@@H]2O[C@H]12 (stereo not given in full) | 1.03 (inactive) | -0.0536 | 0.683 (inactive) | 0.0165 (inactive) | 0.417 (inactive) | 0.122 (inactive) | 0.0162 | -1.86 (inactive) | -0.0659 (inactive) | 0.168
15 | COc1ccc(O[C@@H]2[C@H](O)CO[C@H]2C=Cc2ccccc2)cc1 | -0.164 (inactive) | -0.237 | 1.65 (inactive) | -0.518 (inactive) | -0.433 (inactive) | -0.323 (inactive) | 0.243 | 0.335 (inactive) | -0.426 (inactive) | -0.102
16 | CO[C@H]1COC(=O)CC=C[C@H](C)[C@@H](OC)COC(=O)[C@@H](C)COC(=O)CC=C[C@@H]1C | -0.513 (inactive) | -0.193 | -0.435 (inactive) | 0.106 (inactive) | 0.033 (inactive) | -0.213 (inactive) | -0.0875 | -1.46 (inactive) | 0.28 (inactive) | 0.18
17 | CCOC(=O)[C@H](CC(C)C)NC(=O)CCC1CC(OC(=O)NCc2cccc3ccccc23)CC2(CCCC(COC(=O)NCCC(C)C)O2)O1 (stereo not given in full) | -0.64 (inactive) | 0.185 | 22.7 (active) | 6.81 (inactive) | -0.861 (inactive) | 0.78 (inactive) | 2.49 | 0.902 (inactive) | 0.777 (inactive) | 0.389
18 | C#CCCCON=C1C[C@@H](O)[C@@H](O)[C@@H]2[C@@H]3C(=O)N(C(C)(C)C)C(=O)[C@@H]3CC[C@@H]12 | -0.441 (inactive) | 0.308 | 3.54 (inactive) | 1.28 (inactive) | 0.158 (inactive) | 0.305 (inactive) | 0.929 | 0.934 (inactive) | 1.27 (inactive) | -0.106
19 | C[C@@H](c1ccccc1)N1C(=O)[C@H]2[C@H]3[C@H](O)[C@H](O)CC(=O)[C@H]3CC[C@H]2C1=O | 0.477 (inactive) | -0.196 | -0.74 (inactive) | 0.0593 (inactive) | -0.105 (inactive) | 0.0091 (inactive) | 0.297 | -0.522 (inactive) | 0.05 (inactive) | 0.811
20 | COC(=O)CC=C[C@H](C)[C@@H](OCc1cccc(Br)c1)[C@@H](C)[C@H](OC)C1CCCCC1 | -0.533 (inactive) | -0.333 | 1.82 (inactive) | 0.675 (inactive) | -0.0293 (inactive) | 0.686 (inactive) | 0.433 | -0.453 (inactive) | 0.286 (inactive) | 0.664
21 | COc1ccc(O[C@H]2C=C[C@@H](c3ccccc3)O[C@@H]2COC(=O)CCC(C)=NOC[C@@H](O)[C@H]2O[C@@H]3OC(C)(C)O[C@@H]3[C@H]2O)cc1 | -1.89 (inactive) | 0.0004 | 4.09 (inactive) | 1.12 (inactive) | 1.11 (inactive) | 0.662 (inactive) | 0.332 | -1.42 (inactive) | 0.0675 (inactive) | -1.42
22 | CC(CCN1CCCCc2nc(C)c(C)cc21)=NO[C@H](C)c1cn([C@H](CO)Cc2ccccc2)nn1 | 0.285 (inactive) | -0.0162 | 2.87 (inactive) | 1.16 (inactive) | 0.758 (inactive) | 0.589 (inactive) | -0.286 | -0.939 (inactive) | 0.0532 (inactive) | 0.477
23 | COc1ccc(O[C@H]2C=C[C@@H](c3ccccc3)O[C@@H]2CON=C(C)CCC(=O)OC[C@H]2O[C@H](c3ccccc3)C=C[C@@H]2Oc2ccc(OC)cc2)cc1 | 0.274 (inactive) | 0.64 | 0.99 (inactive) | 0.328 (inactive) | 0.104 (inactive) | 0.464 (inactive) | -0.661 | -0.2 (inactive) | 0.988 (inactive) | -0.925
24 | CC(C)CCN1CCc2nc(COc3ccccc3)c3c(c2C1)CO[C@@H](C)C3 | -0.152 (inactive) | 0.0768 | 3.22 (inactive) | 0.326 (inactive) | 0.331 (inactive) | 0.101 (inactive) | -0.356 | 1.2 (inactive) | 0.131 (inactive) | 0.242
25 | O=C1[C@H]2[C@H]3[C@H](O)[C@H](O)CC(=NOCc4ccccc4)[C@@H]3CC[C@H]2C(=O)N1Cc1ccc2c(c1)OCO2 | 0.0628 (inactive) | 0.217 | 6.28 (inactive) | 1.02 (inactive) | 1.06 (inactive) | 0.354 (inactive) | 0.0008 | 1.09 (inactive) | 0.665 (inactive) | -1.01
26 | O=C(C=Cc1ccc2c(c1)OCO2)c1ccc(F)cc1 | -0.394 (inactive) | 0.0685 | 20.7 (active) | 3.22 (inactive) | -0.0309 (inactive) | 0.47 (inactive) | -0.41 | 1.75 (inactive) | -2 (inactive) | -1.56

From PubChem BioAssay
